Experimental data published in PubChem BioAssay AID504616 (Sanford-Burnham Center for Chemical Genomics, 2011).
The list shows a part of the results.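 How the source made its calls: active means mean activity change at or below -40% when tested at 20 µM; inactive means the rest.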

test: Rh110 fluorescence interference by putative Apaf-1 activators, confirmation, artefact control for Apaf-1 activator project, biochemical, 20 µM (AID 504616); settings: quenched caspase reaction, Ex480/Em540, at 20 µM

Fluorescence interference (activity change), inactive:
COc1ccc(S(=O)(=O)N2CCCCC2)cc1NC(=O)c1cc([N+](=O)[O-])ccc1N1CCOCC1 4.4%
COc1ccc(OCCCC(=O)NCCc2ccccc2)cc1 3.73%
O=c1[nH]c2c(c(=O)n1Cc1ccccc1)CCC2 13.7%
O=C(CCc1ccccc1)NNC(=O)c1ccc(Br)cc1 -7.61%
Brc1ccc(/C=N/N2CCN(C3c4ccccc4-c4ccccc43)CC2)s1 -2.39%
Cc1ccc(S(=O)(=O)N2CCOCC2)cc1C(=O)NC(=S)N(Cc1ccccc1)C(C)C 3.5%
COC(=O)C(C)N(C#N)c1nc(C)nc(C)n1 (configuration not stated) 3.06%
O=[N+]([O-])c1ccc2nc(-c3ccccn3)[nH]c2c1 5.13%
C=C(C)C(=O)Nc1cccc(C2=NOC3(C2)C[C@H](C(N)=O)N(C(=O)C(c2ccccc2)c2ccccc2)C3)c1 (some centres not stated) 7%
Nc1cc(C(F)(F)F)ccc1N1CCOCC1 -1.22%
COc1ccc2c(c1)CCNC2Cc1ccc(OC)c(O)c1 (configuration not stated) -0.08%
COc1cc(C2C(C#N)=C(N)Oc3n[nH]c(-c4ccccn4)c32)cc(OC)c1OC (configuration not stated) 14.4%
COc1cc(C(=O)NCc2nnc(SCC(=O)Nc3nc4ccc(C)cc4s3)o2)cc(OC)c1OC -5.21%
CC(=O)NC(=S)NNC(=O)c1ccc(Br)cc1 -5.11%
COc1cccc(C(=O)Nc2ccc(N3CCCC3)cc2)c1 2.88%
C=CC1=C(C(=O)O)N2C(=O)[C@@H](NC(=O)/C(=N/OCC(=O)O)c3csc(N)n3)[C@H]2SC1 3.12%
C=CCNC(=O)c1ccc(C)c(Br)c1 10.4%
CCOCCc1c(O)nc(SCC(=O)NCc2ccco2)[nH]c1=O -8.32%
CN(C)S(=O)(=O)c1ccc(C(=O)NCCN=C2NS(=O)(=O)c3ccccc32)cc1 8.9%
O=c1[nH]cnc2c1c(-c1ccccc1)cn2-c1ccc(F)cc1 13.3%
CC(=O)CCC(=O)c1ccc2ccccc2c1 15%
O=C(Nc1ccccc1F)c1ccccc1-c1ccccc1 6.9%
